# Source: the supplement of paper PMC11732987, “Enantioselective OTUD7B fragment discovery through chemoproteomics screening and high-throughput optimisation” (Communications Chemistry, 2025)
# Unmarked numbers belong to inactive results.
# Assays:
# Experiment in all cases: log2 ratio of Biotin-Ahx-Ub-VS probe labelling (fragment/DMSO); higher = less target engagement (more negative = stronger competition), active = hit call of the paper (q ≤ 0.05, log2 ratio ≤ -1)
# Settings in all cases: compound concentration: 200 uM; treatment time: 3 h
# [1] = biological target: T1, USP19 (UniProt O94966)
# T1 sequence (whole entry): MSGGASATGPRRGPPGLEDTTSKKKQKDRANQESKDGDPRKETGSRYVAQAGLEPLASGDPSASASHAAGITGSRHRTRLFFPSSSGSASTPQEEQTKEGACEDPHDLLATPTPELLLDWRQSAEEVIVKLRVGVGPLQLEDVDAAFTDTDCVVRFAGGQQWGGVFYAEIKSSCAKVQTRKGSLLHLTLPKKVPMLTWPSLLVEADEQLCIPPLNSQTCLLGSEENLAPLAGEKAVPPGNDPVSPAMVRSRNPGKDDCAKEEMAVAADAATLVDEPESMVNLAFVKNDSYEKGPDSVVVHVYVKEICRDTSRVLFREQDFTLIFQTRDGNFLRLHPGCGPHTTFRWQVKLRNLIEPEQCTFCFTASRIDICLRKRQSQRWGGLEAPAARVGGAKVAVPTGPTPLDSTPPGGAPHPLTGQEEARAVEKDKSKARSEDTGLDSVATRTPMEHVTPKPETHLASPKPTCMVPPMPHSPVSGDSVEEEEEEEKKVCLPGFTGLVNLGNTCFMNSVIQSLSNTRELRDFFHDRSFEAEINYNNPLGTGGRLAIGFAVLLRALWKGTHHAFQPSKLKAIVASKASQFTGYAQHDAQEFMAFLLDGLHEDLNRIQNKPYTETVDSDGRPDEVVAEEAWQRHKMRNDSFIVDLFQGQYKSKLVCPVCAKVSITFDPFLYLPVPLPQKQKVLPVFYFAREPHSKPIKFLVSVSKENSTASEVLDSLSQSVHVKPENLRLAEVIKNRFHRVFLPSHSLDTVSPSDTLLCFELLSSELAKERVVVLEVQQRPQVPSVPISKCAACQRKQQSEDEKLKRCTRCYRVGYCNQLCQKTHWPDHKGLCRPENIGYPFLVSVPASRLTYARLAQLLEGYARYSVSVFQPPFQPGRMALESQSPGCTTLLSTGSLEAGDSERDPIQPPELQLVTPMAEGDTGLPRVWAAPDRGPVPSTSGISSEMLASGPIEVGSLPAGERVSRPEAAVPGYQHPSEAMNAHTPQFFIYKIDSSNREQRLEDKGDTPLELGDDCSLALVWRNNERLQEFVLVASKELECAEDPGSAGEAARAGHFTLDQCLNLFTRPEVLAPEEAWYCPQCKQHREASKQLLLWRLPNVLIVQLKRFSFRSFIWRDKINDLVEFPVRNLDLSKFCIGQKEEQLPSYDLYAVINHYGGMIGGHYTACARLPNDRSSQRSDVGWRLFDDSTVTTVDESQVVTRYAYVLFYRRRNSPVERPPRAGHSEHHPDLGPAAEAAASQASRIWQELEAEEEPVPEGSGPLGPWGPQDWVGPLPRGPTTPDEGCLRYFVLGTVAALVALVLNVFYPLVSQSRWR
# Outline: (§1)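 Global-median-normalised Spectronaut label-free quantities were compared by unpaired t-test, and values are average log2 ratios of fragment over vehicle. Only proteins with ≥2 unique peptides were used. HEK293T lysate (495 µg per sample) was treated in triplicate with fragment at 200 µM or vehicle for 3 h and then with Biotin-Ahx-Ub-VS at 0.5 µM final for 1 h. Labelled DUBs were then NeutrAvidin-enriched, digested with LysC and trypsin, and run by diaPASEF LC-MS/MS.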
# [2] = biological target: T2, USP22 (UniProt Q9UPT9)
# T2 sequence (whole entry): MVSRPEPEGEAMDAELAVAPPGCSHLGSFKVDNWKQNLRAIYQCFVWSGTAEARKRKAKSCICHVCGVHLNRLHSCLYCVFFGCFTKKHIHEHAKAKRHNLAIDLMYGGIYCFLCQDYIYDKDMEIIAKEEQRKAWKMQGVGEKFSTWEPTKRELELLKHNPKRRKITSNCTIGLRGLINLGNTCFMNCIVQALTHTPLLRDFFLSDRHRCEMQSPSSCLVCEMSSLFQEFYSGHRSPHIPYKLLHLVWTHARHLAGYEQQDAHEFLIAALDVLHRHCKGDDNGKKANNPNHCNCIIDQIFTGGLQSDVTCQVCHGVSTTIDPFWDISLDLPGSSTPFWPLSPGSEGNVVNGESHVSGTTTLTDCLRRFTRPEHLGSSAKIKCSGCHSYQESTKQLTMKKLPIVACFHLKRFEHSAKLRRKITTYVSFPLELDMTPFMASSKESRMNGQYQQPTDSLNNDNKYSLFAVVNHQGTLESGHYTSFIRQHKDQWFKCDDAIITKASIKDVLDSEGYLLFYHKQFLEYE
# Outline: as §1
# [3] = biological target: USP24 (UniProt Q9UPU5)
# Outline: as §1
# [4] = biological target: T3, USP25 (UniProt Q9UHP3)
# T3 sequence (whole entry): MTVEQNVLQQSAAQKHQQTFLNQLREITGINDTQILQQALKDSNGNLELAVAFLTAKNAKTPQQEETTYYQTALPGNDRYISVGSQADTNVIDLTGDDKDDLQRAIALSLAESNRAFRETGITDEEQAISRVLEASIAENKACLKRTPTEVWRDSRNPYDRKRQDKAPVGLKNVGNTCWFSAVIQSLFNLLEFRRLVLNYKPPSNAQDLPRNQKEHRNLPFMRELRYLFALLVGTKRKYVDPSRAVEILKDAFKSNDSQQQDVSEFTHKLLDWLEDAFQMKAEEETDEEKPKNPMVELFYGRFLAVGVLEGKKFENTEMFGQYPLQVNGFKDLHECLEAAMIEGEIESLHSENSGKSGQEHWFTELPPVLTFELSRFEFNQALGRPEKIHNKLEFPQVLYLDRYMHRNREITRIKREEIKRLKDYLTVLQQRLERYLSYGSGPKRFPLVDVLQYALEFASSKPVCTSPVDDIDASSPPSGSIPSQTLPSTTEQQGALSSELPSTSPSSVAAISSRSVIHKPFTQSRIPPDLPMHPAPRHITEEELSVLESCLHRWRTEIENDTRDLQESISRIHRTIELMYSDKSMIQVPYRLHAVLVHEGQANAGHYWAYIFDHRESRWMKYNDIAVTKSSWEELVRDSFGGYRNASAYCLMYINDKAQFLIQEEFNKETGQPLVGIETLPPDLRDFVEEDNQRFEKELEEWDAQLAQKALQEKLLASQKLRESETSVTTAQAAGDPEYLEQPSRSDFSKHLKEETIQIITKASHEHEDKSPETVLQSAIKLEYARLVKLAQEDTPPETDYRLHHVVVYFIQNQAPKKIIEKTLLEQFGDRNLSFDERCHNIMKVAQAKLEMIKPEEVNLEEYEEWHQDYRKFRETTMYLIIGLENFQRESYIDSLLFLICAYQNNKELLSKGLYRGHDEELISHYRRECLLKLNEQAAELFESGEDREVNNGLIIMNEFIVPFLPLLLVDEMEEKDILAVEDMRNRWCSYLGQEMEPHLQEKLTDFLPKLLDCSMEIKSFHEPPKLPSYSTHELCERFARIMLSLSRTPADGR
# Outline: as §1
# [5] = biological target: T4, USP28 (UniProt Q96RU2)
# T4 sequence (whole entry): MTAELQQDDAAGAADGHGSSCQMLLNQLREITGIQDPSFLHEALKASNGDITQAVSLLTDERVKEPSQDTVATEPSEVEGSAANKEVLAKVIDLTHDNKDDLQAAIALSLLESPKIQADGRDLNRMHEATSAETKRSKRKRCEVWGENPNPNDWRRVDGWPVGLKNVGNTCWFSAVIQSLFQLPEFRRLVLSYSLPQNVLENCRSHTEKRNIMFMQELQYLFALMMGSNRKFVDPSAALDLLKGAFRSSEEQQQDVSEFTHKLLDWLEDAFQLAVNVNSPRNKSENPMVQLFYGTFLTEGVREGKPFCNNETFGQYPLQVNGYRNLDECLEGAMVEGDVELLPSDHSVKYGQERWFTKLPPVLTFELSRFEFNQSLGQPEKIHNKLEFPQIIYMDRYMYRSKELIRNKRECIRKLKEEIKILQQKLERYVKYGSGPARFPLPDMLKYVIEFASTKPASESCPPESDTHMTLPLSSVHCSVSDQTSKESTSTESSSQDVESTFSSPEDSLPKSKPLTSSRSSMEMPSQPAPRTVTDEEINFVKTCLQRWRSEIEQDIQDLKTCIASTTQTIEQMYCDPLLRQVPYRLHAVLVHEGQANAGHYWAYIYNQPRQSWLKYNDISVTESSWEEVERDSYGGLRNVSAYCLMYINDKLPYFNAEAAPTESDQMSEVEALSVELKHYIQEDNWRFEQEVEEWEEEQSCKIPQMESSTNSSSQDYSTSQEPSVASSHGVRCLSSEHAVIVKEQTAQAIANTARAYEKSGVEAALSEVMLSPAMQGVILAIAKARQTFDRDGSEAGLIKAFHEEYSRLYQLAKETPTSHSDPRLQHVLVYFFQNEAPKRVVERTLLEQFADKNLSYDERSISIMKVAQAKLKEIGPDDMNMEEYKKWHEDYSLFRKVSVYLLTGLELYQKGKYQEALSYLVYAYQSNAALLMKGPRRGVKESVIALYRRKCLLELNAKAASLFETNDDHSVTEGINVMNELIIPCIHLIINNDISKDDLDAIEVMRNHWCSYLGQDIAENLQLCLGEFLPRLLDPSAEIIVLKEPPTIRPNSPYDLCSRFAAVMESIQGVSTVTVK
# Outline: as §1
# Sequence of USP24 (Q9UPU5 whole entry): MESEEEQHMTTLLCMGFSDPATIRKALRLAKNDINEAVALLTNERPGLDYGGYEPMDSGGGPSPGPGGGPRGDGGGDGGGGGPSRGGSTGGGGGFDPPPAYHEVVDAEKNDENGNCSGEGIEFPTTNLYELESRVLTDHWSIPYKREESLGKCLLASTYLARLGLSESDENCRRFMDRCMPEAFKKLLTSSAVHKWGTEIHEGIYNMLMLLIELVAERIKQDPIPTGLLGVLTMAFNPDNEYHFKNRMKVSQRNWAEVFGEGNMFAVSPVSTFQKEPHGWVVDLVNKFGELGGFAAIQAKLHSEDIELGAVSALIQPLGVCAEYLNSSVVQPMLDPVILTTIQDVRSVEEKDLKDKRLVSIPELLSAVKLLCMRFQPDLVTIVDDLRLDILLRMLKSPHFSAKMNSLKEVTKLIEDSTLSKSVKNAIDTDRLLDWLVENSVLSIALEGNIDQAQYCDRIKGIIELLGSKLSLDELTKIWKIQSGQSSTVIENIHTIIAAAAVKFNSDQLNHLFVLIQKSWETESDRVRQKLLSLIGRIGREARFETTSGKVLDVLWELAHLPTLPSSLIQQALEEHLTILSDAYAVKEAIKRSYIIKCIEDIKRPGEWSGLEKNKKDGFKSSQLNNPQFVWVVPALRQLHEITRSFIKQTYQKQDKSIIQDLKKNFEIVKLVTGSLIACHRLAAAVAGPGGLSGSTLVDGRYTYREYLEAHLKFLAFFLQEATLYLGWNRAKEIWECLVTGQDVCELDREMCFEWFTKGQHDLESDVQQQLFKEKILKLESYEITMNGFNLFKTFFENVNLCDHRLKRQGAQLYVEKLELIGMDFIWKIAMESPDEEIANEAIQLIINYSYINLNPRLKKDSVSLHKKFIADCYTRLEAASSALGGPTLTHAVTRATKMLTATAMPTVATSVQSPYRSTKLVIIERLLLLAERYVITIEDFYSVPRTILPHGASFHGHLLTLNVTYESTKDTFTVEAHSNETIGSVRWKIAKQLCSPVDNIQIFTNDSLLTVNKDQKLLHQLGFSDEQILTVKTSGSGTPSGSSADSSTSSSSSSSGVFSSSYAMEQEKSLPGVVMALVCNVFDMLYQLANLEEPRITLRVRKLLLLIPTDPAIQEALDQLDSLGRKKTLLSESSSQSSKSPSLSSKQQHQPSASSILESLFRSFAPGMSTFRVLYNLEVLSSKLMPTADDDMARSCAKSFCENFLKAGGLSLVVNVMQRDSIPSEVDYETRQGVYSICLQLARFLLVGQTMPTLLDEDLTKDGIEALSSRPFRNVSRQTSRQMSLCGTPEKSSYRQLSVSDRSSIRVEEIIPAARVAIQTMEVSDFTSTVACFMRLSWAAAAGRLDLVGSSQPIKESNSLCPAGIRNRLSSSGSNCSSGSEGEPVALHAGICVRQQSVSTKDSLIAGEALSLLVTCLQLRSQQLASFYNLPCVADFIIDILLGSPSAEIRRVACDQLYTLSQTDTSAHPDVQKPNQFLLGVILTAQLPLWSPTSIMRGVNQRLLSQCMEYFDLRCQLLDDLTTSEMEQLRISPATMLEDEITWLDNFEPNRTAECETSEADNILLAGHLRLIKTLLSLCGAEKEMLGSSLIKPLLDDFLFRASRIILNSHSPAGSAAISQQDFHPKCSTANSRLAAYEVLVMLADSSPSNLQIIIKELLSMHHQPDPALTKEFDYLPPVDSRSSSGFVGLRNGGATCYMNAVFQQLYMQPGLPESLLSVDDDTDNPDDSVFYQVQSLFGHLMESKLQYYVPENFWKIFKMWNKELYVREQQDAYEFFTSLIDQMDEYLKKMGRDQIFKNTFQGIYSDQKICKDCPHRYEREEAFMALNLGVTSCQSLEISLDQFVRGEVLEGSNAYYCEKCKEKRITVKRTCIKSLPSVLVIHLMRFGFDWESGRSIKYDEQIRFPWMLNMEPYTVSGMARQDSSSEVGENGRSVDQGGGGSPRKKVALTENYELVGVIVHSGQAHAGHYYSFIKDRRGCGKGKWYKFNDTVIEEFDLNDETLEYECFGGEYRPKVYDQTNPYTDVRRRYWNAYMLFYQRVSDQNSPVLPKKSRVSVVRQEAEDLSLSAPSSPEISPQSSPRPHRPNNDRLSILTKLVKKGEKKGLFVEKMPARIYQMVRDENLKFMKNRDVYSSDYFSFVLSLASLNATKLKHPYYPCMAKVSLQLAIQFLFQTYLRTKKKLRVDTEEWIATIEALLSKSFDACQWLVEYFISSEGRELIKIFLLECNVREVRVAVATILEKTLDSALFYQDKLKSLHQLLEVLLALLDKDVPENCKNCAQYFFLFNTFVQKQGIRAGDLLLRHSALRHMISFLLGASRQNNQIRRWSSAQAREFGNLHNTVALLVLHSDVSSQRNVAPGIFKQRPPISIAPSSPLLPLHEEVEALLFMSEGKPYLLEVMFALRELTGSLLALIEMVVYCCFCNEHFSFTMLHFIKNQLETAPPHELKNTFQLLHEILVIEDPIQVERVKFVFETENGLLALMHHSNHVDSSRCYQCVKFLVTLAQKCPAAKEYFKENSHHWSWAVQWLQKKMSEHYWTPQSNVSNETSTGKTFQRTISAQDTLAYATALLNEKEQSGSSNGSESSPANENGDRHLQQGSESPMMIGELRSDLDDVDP
smiles,measurement,setting,value
Cc1c(C#N)c(NC(=O)CCl)n(Cc2ccco2)c1C,log2 ratio of Biotin-Ahx-Ub-VS probe labelling,[1],-0.239
same,log2 ratio of Biotin-Ahx-Ub-VS probe labelling,[2],-0.178
same,log2 ratio of Biotin-Ahx-Ub-VS probe labelling,[3],-0.837
same,log2 ratio of Biotin-Ahx-Ub-VS probe labelling,[4],-1.24 (active)
same,log2 ratio of Biotin-Ahx-Ub-VS probe labelling,[5],-1.76 (active)
